According to PubChem BioAssay AID1159580 (chemical genetic matrix, 2015):
The campaign covered roughly 5,500 compounds. About 2,000 (36%) were called active. Another 18% or so got no clear call; they are omitted. Rule as the data show it: active = normalized growth mostly below about 0.91 (no sharp cut-off); inconclusive = no clear call, values can overlap the other calls; inactive = mostly above about 0.92. Some of the results follow.

Assay: chemical genetic growth profiling, strain panel (AID 1159580);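 also: tested at 20 µM; growth read once vehicle control cultures reached saturation at 30 °C; 1 = growth at the plate median or of vehicle wells; lower values mean less growth of the strain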
Details: S. cerevisiae deletion strains, growth OD
[1] = locus YHR030C, strain SLT2, hits give low values
[2] = locus YHR079C, strain IRE1, hits give low values
[3] = locus YJL095W, strain BCK1, hits give low values
[4] = locus YJR066W, strain TOR1, hits give low values
[5] = locus YLR113W, strain HOG1, hits give low values
[6] = locus YNL183C, strain NPR1, hits give low values
[7] = locus YOR231W, strain MKK1, hits give low values
[8] = locus YPL256C, strain CLN2, hits give low values

Measured: normalized growth

CC1(O)CC2C(CC1O)C2(C)C (stereo not given)
inactive: locus YAL021C, strain ccr4, hits give low values 0.988 | locus YAL026C, strain drs2, hits give low values 1 | locus YAL030W, strain snc1, hits give low values 0.99 | locus YBL061C, strain skt5, hits give low values 0.988 | locus YBR009C, strain hhf1, hits give low values 1.04 | locus YBR023C, strain chs3, hits give low values 0.999 | locus YBR171W, strain sec66, hits give low values 0.998 | locus YBR231C, strain swc5, hits give low values 0.993 | locus YBR279W, strain paf1, hits give low values 0.995 | locus YCL011C, strain gbp2, hits give low values 1 | locus YCL016C, strain dcc1, hits give low values 1.01 | locus YCL069W, strain vba3, hits give low values 1 | locus YCR088W, strain abp1, hits give low values 0.997 | locus YDL005C, strain med2, hits give low values 0.995 | locus YDL040C, strain nat1, hits give low values 0.999 | locus YDR001C, strain nth1, hits give low values 1.01 | locus YDR069C, strain doa4, hits give low values 1.02 | locus YDR137W, strain rgp1, hits give low values 1 | locus YDR159W, strain sac3, hits give low values 1 | locus YDR195W, strain ref2 0.988 | locus YDR297W, strain sur2, hits give low values 1.01 | locus YDR334W, strain swr1, hits give low values 1 | locus YDR335W, strain msn5, hits give low values 1 | locus YDR392W, strain spt3, hits give low values 1 | locus YEL003W, strain gim4, hits give low values 1.01 | locus YEL037C, strain rad23, hits give low values 1 | locus YEL061C, strain CIN8 (second series), hits give low values 0.999 | locus YER015W, strain faa2, hits give low values 0.995 | locus YER016W, strain bim1, hits give low values 0.998 | locus YER111C, strain swi4, hits give low values 0.989 | locus YER155C, strain BEM2 (second series), hits give low values 1 | locus YFR010W, strain ubp6, hits give low values 0.997 | locus YGL167C, strain pmr1, hits give low values 1.01 | locus YGL173C, strain kem1, hits give low values 0.999 | locus YGL227W, strain vid30, hits give low values 0.99 | locus YGL240W, strain doc1, hits give low values 1.01 | locus YGL253W, strain hxk2, hits give low values 1 | locus YHR013C, strain ard1, hits give low values 1 | locus YHR027C, strain rpn1, hits give low values 0.995 | [1] 1.04 | [2] 1.03 | locus YHR142W, strain chs7, hits give low values 1.01 | locus YJL092W, strain hpr5, hits give low values 1 | locus YJL095W, strain BCK1 (second series), hits give low values 0.996 | [3] 0.993 | locus YJL115W, strain asf1, hits give low values 0.996 | locus YJL129C, strain trk1, hits give low values 1 | locus YJL154C, strain vps35, hits give low values 0.994 | locus YJL164C, strain tpk1, hits give low values 0.998 | locus YJL166W, strain qcr8, hits give low values 1 | locus YJL187C, strain SWE1, hits give low values 0.995 | [4] 0.989 | locus YKL160W, strain elf1, hits give low values 0.994 | locus YKR026C, strain gcn3, hits give low values 0.994 | locus YKR091W, strain srl3, hits give low values 1 | locus YLL001W, strain dnm1, hits give low values 1 | locus YLL026W, hits give low values 0.998 | locus YLL041C, strain sdh2, hits give low values 0.991 | locus YLR027C, strain aat2, hits give low values 1 | [5] 0.976 | locus YLR221C, strain rsa3, hits give low values 0.999 | locus YLR258W, strain gsy2, hits give low values 0.982 | locus YLR262C, strain YPT6 (second series), hits give low values 1.02 | locus YLR320W, strain mms22, hits give low values 0.994 | locus YLR342W, strain FKS1, hits give low values 1 | locus YLR357W, strain rsc2, hits give low values 0.969 | locus YLR370C, strain arc18, hits give low values 1.01 | locus YLR384C, strain iki3, hits give low values 0.971 | locus YML120C, strain ndi1, hits give low values 1 | locus YMR058W, strain fet3, hits give low values 0.999 | locus YMR125W, strain sto1, hits give low values 0.988 | locus YMR129W, hits give low values 0.995 | locus YMR205C, strain PFK2, hits give low values 0.998 | locus YMR231W, strain pep5, hits give low values 1.01 | locus YNL071W, strain lat1, hits give low values 1 | [6] 0.935 | locus YNL209W, strain ssb2, hits give low values 1.01 | locus YNL248C, strain rpa49, hits give low values 1 | locus YNL322C, strain KRE1 (second series), hits give low values 0.981 | locus YNR049C, strain mso1, hits give low values 0.985 | locus YOR001W, strain rrp6, hits give low values 1.01 | locus YOR070C, strain gyp1, hits give low values 0.997 | locus YOR080W, strain dia2, hits give low values 1 | locus YOR083W, strain WHI5, hits give low values 0.999 | locus YOR106W, strain vam3, hits give low values 0.992 | [7] 1.03 | locus YOR265W, strain rbl2, hits give low values 1.01 | locus YOR270C, strain vph1, hits give low values 1.03 | locus YOR290C, strain snf2, hits give low values 1.01 | locus YPL051W, strain arl3, hits give low values 1 | locus YPL078C, strain atp4, hits give low values 0.999 | locus YPL106C, strain sse1, hits give low values 1.01 | locus YPL240C, strain hsp82, hits give low values 0.998 | [8] 1.02

CCOC(=O)C1C(c2c(F)cccc2Cl)C(C(=O)OCC)C(O)(C(F)(F)F)NC1(O)C(F)(F)F (stereo not given)
inactive: locus YAR019C, strain CDC15, hits give low values 0.984 | locus YBL105C, strain PKC1, hits give low values 0.988 | locus YBR135W, strain CKS1, hits give low values 0.994 | locus YBR136W, strain MEC1, hits give low values 0.979 | locus YBR160W, strain CDC28, hits give low values 0.993 | locus YDL017W, strain CDC7, hits give low values 0.99 | locus YDL028C, strain MPS1, hits give low values 0.993 | locus YDL101C, strain DUN1, hits give low values 0.983 | locus YDL108W, strain KIN28, hits give low values 0.994 | locus YDL132W, strain cdc53, hits give low values 0.993 | locus YDL214C, strain PRR2, hits give low values 0.986 | locus YDR052C, strain DBF4, hits give low values 0.99 | locus YDR054C, strain cdc34, hits give low values 0.985 | locus YDR226W, strain ADK1, hits give low values 0.992 | locus YDR477W, strain SNF1, hits give low values 0.998 | locus YER123W, strain YCK3, hits give low values 0.966 | locus YER133W, strain GLC7, hits give low values 0.988 | locus YFL009W, strain cdc4, hits give low values 0.991 | locus YFL029C, strain CAK1, hits give low values 0.981 | locus YFR003C, strain YPI1, hits give low values 0.992 | locus YFR019W, strain FAB1, hits give low values 0.942 | locus YFR028C, strain CDC14, hits give low values 0.991 | locus YGR040W, strain KSS1, hits give low values 0.994 | locus YGR052W, strain FMP48, hits give low values 1.05 | locus YGR092W, strain DBF2, hits give low values 1 | [1] 0.964 | [2] 0.971 | locus YHR082C, strain KSP1, hits give low values 0.994 | locus YHR205W, strain SCH9, hits give low values 0.965 | locus YIL147C, strain SLN1, hits give low values 0.987 | [3] 0.982 | locus YJL128C, strain PBS2, hits give low values 0.965 | locus YJL157C, strain FAR1, hits give low values 0.994 | locus YJR016C, strain ILV3, hits give low values 0.996 | locus YJR066W, strain TOR1 (second series), hits give low values 0.951 | [4] 0.969 | locus YKL048C, strain ELM1, hits give low values 0.988 | locus YKL067W, strain YNK1, hits give low values 0.987 | locus YKL101W, strain HSL1, hits give low values 0.989 | locus YKL193C, strain SDS22, hits give low values 0.99 | locus YKL203C, strain TOR2, hits give low values 1.06 | [5] 0.926 | locus YLR133W, strain CKI1, hits give low values 0.985 | locus YLR403W, strain SFP1, hits give low values 0.986 | locus YML070W, strain DAK1, hits give low values 0.987 | locus YMR001C, strain CDC5, hits give low values 0.99 | locus YMR205C, strain PFK2 (second series), hits give low values 0.997 | locus YMR277W, strain FCP1, hits give low values 0.991 | locus YNL006W, strain LST8, hits give low values 0.996 | locus YNL020C, strain ARK1, hits give low values 0.994 | locus YNL161W, strain CBK1, hits give low values 0.991 | [6] 0.977 | locus YNL207W, strain RIO2, hits give low values 0.992 | locus YNL222W, strain SSU72, hits give low values 0.996 | locus YNL307C, strain MCK1 (second series), hits give low values 0.986 | locus YOL078W, strain AVO1, hits give low values 0.998 | locus YOL136C, strain PFK27, hits give low values 0.979 | locus YOR061W, strain CKA2, hits give low values 0.996 | locus YOR119C, strain RIO1, hits give low values 1.03 | [7] 1 | locus YOR329C, strain SCD5, hits give low values 0.986 | locus YPL031C, strain PHO85, hits give low values 0.99 | locus YPL153C, strain RAD53, hits give low values 0.992 | locus YPL204W, strain HRR25, hits give low values 0.984 | locus YPL209C, strain IPL1, hits give low values 0.988 | [8] 0.935 | locus YPR025C, strain CCL1, hits give low values 0.986 | locus YPR106W, strain ISR1, hits give low values 0.991 | locus YPR111W, strain DBF20, hits give low values 0.984 | strain NNK1, hits give low values 0.987 | strain TSCII, hits give low values 0.995
